Test results as given in ChEMBL document CHEMBL1201862, “PubChem BioAssay data set” (2004).
Out of some 390,000 compounds screened, about 17,000 (4.4%) were called active. About 8% were inconclusive and are not listed. No cut-off for these calls is given here. The entries come from a sample that favours actives as a whole.

What follows are compounds tested against T1, Lysine-specific demethylase 4A (Homo sapiens) (UniProt O75164) (assay: qHTS Assay for Inhibitors of JMJD2A-Tudor Domain. [Related pubchem assays (depositor defined):AID504402]).
T1 sequence (whole entry): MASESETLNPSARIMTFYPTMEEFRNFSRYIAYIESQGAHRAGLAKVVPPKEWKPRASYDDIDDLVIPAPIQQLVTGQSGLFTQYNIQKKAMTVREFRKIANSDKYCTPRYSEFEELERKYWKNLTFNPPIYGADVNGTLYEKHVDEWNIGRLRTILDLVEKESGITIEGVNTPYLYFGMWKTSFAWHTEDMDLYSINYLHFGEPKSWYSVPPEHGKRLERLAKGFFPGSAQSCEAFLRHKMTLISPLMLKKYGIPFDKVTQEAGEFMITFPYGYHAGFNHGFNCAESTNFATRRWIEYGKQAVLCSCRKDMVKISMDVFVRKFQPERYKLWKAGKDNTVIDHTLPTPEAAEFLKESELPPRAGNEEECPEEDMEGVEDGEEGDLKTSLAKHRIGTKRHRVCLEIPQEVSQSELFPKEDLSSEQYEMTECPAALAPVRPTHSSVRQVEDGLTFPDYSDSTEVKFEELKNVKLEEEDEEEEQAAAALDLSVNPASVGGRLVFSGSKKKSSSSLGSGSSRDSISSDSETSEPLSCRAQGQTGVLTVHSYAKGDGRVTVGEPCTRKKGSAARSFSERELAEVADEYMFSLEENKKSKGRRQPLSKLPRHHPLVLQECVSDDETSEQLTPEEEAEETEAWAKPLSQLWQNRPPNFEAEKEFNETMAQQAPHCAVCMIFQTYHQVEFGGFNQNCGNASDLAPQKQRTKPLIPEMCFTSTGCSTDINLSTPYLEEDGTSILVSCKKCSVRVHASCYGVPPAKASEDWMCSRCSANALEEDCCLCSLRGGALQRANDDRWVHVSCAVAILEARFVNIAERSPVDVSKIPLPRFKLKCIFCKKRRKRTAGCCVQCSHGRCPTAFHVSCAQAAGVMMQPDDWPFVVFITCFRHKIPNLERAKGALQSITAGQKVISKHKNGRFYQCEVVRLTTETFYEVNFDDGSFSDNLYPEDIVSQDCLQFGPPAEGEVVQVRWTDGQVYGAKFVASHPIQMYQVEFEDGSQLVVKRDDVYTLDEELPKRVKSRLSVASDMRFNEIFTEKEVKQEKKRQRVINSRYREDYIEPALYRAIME
Assay type: functional

Potency, active:
CCCc1nnc(NC(=O)C2C(=O)c3cccc4c3N(CC4)C2=O)s1 (stereo not drawn) 44.7 µM
Cl.NC(CCC(=O)O)C(=O)O (stereo not drawn) 3.55 µM
Cl.N[C@@H](CCC(=O)O)C(=O)O 20 µM
